# Test results reported in PubChem BioAssay (EPA / NIEHS).
# Records with an inconclusive call do not appear. Active and inactive are the calls of the source. Rule for the calls: active = hit-call score of the fitted dose curve at least 0.9, where 1 is the maximum; inconclusive = response in the unintended direction; inactive = score below 0.9.
# Assay: STM_H9_NormalizedViability: Cytotoxicity Assessment at 120 hours in the Stemina devTOX quickPredict H9 human embryonic stem cell (hESC)-based Assay (AID 2283784)
# Protocol: STM_H9_viability utilizes undifferentiated H9 cells to measure cell viability.STM_H9_NormalizedViability is a component calculated in the STM_H9_viability assay. It measures cell viability using background corrected relative fluorescence units (RFU) value from the CellTiterFluor Assay normalized to the value of the 0.1% DMSO neutral control treatment (by 96-well plate)Data from the assay component STM_H9_Viability was analyzed at the assay endpoint STM_H9_Viability_Norm in the positive analysis fitting direction relative to DMSO as the negative control and baseline of activity. Using a type of viability reporter, loss-of-signal activity can be used to understand viability.
# H9 hESCs maintained in a pluripotent state were exposed to test compound for 72h with chemical replenishment with media replacement every 24h. Cell-conditioned media from the final 24-h treatment period was collected for analysis of the targeted biomarker, and cell viability of the corresponding cell layer was assessed. The chemical library was tested in blinded fashion. Each test plate included 1uM Methotrexate (MTX; Selleck Chemicals, Houston, Texas) as a positive reference, 5 nM MTX as a negative reference, 0.1% DMSO as the neutral (vehicle) control, and sample-level media blanks.H9 cell-conditioned media from the final 24-h treatment period was collected for analysis of the targeted biomarker and cell viability was measured from the corresponding cell layer. Cell viability was measured using the CellTiter-Fluor assay (Promega, Madison, Wisconsin) based on proteolytic cleavage of a substrate to fluorescent signal proportional to the number of living cells. The cell viability Relative Fluorescence Unit (RFU) was background corrected and normalized to mean RFU of the neutral control (0.1% DMSO). The collected H9-cell-conditioned media samples were processed for targeted biomarker analysis as described (Palmer et al., 2013). Briefly, spent media samples were deproteinized (40% acetonitrile) and processed for UPLC-HRMS. Data acquisition was performed using 4 separate UPLC-HRMS systems, consisting of an Agilent 1290 Infinity LC system (Agilent Technologies) interfaced with an Agilent high-resolution mass spectrometer (models G6520A, G6520B, G6530A, and G6224A). A Waters Acquity UPLC BEH Amide column (2.1mm x 50mm, 1.7lm particle size; Waters, Milford, Massachusetts) maintained at 40C was applied for separation of metabolites using a 6.5min solvent gradient with 0.1% formic acid in water and 0.1% formic acid in acetonitrile (1.0ml/min flow rate). Data were acquired using MassHunter Acquisition software (version B 04.00, Agilent Technologies). The extracted ion chromatogram (EIC) areas for ORN, CYSS, and their respective spike-in C13-standards were determined using the Agilent MassHunter Quantitative Analysis software, version B.05.00 or newer (Agilent Technologies), and data were normalized as described in Palmer et al. (2017).
Structure (SMILES),outcome,AC50
C[N+]1(C)CCCCC1,inactive,–
CCOP(=S)(OCC)Oc1cc(C)nc(C(C)C)n1,–,87.1 µM (active)
CCCCOC(=O)[C@@H](C)Oc1ccc(Oc2ccc(C#N)cc2F)cc1,–,93.9 µM (active)
CSC1=N[C@@](C)(c2ccccc2)C(=O)N1Nc1ccccc1,–,30.1 µM (active)
CON=C(C(=O)OC)c1ccccc1CON=C(C)c1cccc(C(F)(F)F)c1,inactive,–
CC(C)[C@H](C(=O)O[C@H](C#N)c1cccc(Oc2ccccc2)c1)c1ccc(Cl)cc1,inactive,–
C=C(C)[C@H]1Cc2c(ccc3c2O[C@@H]2COc4cc(OC)c(OC)cc4[C@@H]2C3=O)O1,–,0.515 µM (active)
CSc1nnc(C(C)(C)C)c(=O)n1N,inactive,–
CCOP(=S)(OCC)SCCSCC,inactive,–
CC(C1CC1)C(O)(Cn1cncn1)c1ccc(Cl)cc1 (centres undefined),inactive,–
N#CSCSC#N,–,20.5 µM (active)
FC(F)C(F)(F)OCC(Cn1cncn1)c1ccc(Cl)cc1Cl (centres undefined),inactive,–
C[Si](Cn1cncn1)(c1ccc(F)cc1)c1ccc(F)cc1,–,80.6 µM (active)
CCC(=NOC/C=C/Cl)C1=C(O)CC(C2CCOCC2)CC1=O (centres undefined),inactive,–
CC1=NNC(=O)N(/N=C/c2cccnc2)C1,inactive,–
CSc1nc(NC(C)C)nc(NC(C)C)n1,inactive,–
CN(C)C(=O)Nc1cccc(C(F)(F)F)c1,inactive,–
CN(C)[C@@H]1C(=O)C(C(N)=O)=C(O)[C@@]2(O)C(=O)C3=C(O)c4c(O)cccc4[C@@](C)(O)[C@H]3[C@H](O)[C@@H]12,–,50 µM (active)
Cc1nn(-c2cc(NS(C)(=O)=O)c(Cl)cc2Cl)c(=O)n1C(F)F,inactive,–
Cc1ccn2nc(S(=O)(=O)Nc3c(F)cccc3F)nc2n1,inactive,–
CNc1cnn(-c2cccc(C(F)(F)F)c2)c(=O)c1Cl,inactive,–
O=[N+]([O-])c1cc(C(F)(F)F)c(Cl)c([N+](=O)[O-])c1Nc1ncc(C(F)(F)F)cc1Cl,–,16.3 µM (active)
CC(COc1ccc(Oc2ccccc2)cc1)Oc1ccccn1 (centres undefined),inactive,–
CC(C)N(C(=O)SCC(Cl)=C(Cl)Cl)C(C)C,inactive,–
